This is an account of results in PubChem BioAssay (NCI).

About 83,000 compounds went through this panel and 20% of them were active in at least one assay; those are over-represented in the sample as a whole.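 For each line, cells grew in 96-well plates with the test compound present at a single concentration for 48 hours.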 Values without a mark were called inactive. The source made the active and inactive calls. The calls were made as follows: active = growth percent below 10; inactive = the rest.

Some test systems named below: NCI-H23 lung; NCI-H226 lung; NCI-H322M lung; HOP-62 NSCLC; NCI-H460 lung; HOP-92 NSCLC; NCI-H522 lung; A549/ATCC NSCLC; 786-0 renal; COLO 205 colon; DU-145 prostate; K-562 leukemia; MDA-MB-231 breast; RXF 393 renal; SF-268 CNS; SF-295 CNS; SF-539 CNS; UACC-257 melanoma; MALME-3M melanoma.
Common to all, as to experiment: NCI-60 one-dose screen, 48 h (100 = growth as untreated, 0 = no growth, -100 = all killed)
Holding throughout (details): 10 µM unless noted

Turning to `CC(=O)c1ccc2c(c1)CCN2`, the growth in the experiment with NCI-H23 lung is 102%; in the experiment on NCI-H226 lung, 102%; with NCI-H322M lung it was 101%; with HOP-62 NSCLC, 96.8%; with NCI-H460 lung, 117%; in the experiment with HOP-92 NSCLC, 82.5%. Besides, the growth in the experiment on NCI-H522 lung is 91%; with A549/ATCC NSCLC, 98%; in the experiment with 786-0 renal, 108%; in the experiment on COLO 205 colon, 102%; in the experiment with DU-145 prostate, 104%; in the experiment on K-562 leukemia it was 111%. In addition, the growth in the experiment on MDA-MB-231 breast is 96.1%; in the experiment with RXF 393 renal, 107%; with SF-268 CNS it was 98.9%; in the experiment on SF-295 CNS it was 125%; in the experiment on SF-539 CNS it was 101%; in the experiment with UACC-257 melanoma, 104%.

`COc1ccc(/C(C)=C(\c2ccc(Cl)cc2)c2ccc(OCCN3CCCCCC3)cc2)cc1F`: the growth with NCI-H23 lung is 54.1%; with NCI-H226 lung it was 71%; with NCI-H322M lung it was 83.3%; in the experiment with HOP-62 NSCLC it was 36.3%; in the experiment on NCI-H460 lung, 8.63% (active); with HOP-92 NSCLC, 73.3%. Besides, the growth in the experiment with NCI-H522 lung was 65.9%; in the experiment on A549/ATCC NSCLC, 55%; in the experiment on 786-0 renal, 4.15% (active); in the experiment on COLO 205 colon it was 22.3%; with DU-145 prostate it was 67.5%; in the experiment on K-562 leukemia, 1.96% (active). In addition, the growth in the experiment on MALME-3M melanoma was -3.61% (active); in the experiment with MDA-MB-231 breast, 55.1%; with SF-268 CNS it was 68.3%; in the experiment on SF-295 CNS, -7.79% (active); in the experiment on SF-539 CNS, 24.5%; in the experiment on UACC-257 melanoma it was 39%.

For the compound `O=C(Nc1ccccc1)c1sc(-c2cccc(C(F)(F)F)c2)cc1O`, the growth was 54.1% in the experiment with NCI-H23 lung; 80.1% in the experiment on NCI-H226 lung; 77.1% with NCI-H322M lung; 79.5% in the experiment with HOP-62 NSCLC; 49.4% in the experiment with NCI-H460 lung; -7.04% (active) in the experiment with HOP-92 NSCLC. The growth is 39.6% in the experiment on NCI-H522 lung; 64.2% with A549/ATCC NSCLC; 89.6% in the experiment on 786-0 renal; 107% with COLO 205 colon; 82.4% in the experiment with DU-145 prostate; 81.4% with MALME-3M melanoma. Besides, the growth is 91.9% in the experiment on MDA-MB-231 breast; 102% in the experiment on RXF 393 renal; 82.8% in the experiment with SF-268 CNS; 82.9% in the experiment on SF-295 CNS; 42.2% in the experiment on SF-539 CNS; 46.9% in the experiment with UACC-257 melanoma.

`COc1ccc(-n2nnc(C(=O)NCCc3c[nH]c4ccc(F)cc34)c2C)cc1`: the growth in the experiment on NCI-H23 lung was 98.5%; with NCI-H226 lung, 97.9%; in the experiment with NCI-H322M lung, 101%; in the experiment with HOP-62 NSCLC, 86.5%; with NCI-H460 lung, 100%; with HOP-92 NSCLC, 87.6%. Further, the growth with NCI-H522 lung was 76.1%; in the experiment with A549/ATCC NSCLC, 82%; in the experiment on 786-0 renal it was 99.6%; with COLO 205 colon it was 111%; in the experiment on DU-145 prostate it was 107%; with MALME-3M melanoma it was 106%. Besides, the growth is 97.8% with MDA-MB-231 breast; 105% with RXF 393 renal; 97.3% with SF-268 CNS; 102% in the experiment with SF-295 CNS; 103% with SF-539 CNS; 87.7% in the experiment on UACC-257 melanoma.

On to `CCCCCCNC(=O)c1cc(NCc2cc(O)ccc2O)ccc1O`, for which the growth was 87.5% in the experiment on NCI-H23 lung; 92.3% in the experiment on NCI-H226 lung; 89.2% with NCI-H322M lung; 70.9% in the experiment on HOP-62 NSCLC; 94.5% in the experiment on NCI-H460 lung; 24% with HOP-92 NSCLC. The growth with NCI-H522 lung is -62.3% (active); in the experiment with A549/ATCC NSCLC it was 70.5%; with 786-0 renal it was 45.9%; in the experiment with COLO 205 colon, 96.9%; in the experiment on DU-145 prostate, 92.6%; with MALME-3M melanoma, 67.4%. In addition, the growth in the experiment with MDA-MB-231 breast is 45.2%; in the experiment on RXF 393 renal, 37.4%; in the experiment on SF-268 CNS, 53.8%; in the experiment with SF-295 CNS, 95.8%; with SF-539 CNS, 11.8%; in the experiment with UACC-257 melanoma, 56.1%.

For the compound `C[N+](C)(C)CCOC(OCC[N+](C)(C)C)(c1ccccc1)c1ccccc1`, the growth in the experiment with NCI-H23 lung is 99.8%; with NCI-H226 lung, 107%; with NCI-H322M lung it was 129%; with HOP-62 NSCLC, 106%; with NCI-H460 lung, 106%; with HOP-92 NSCLC, 91%. Also, the growth with NCI-H522 lung is 93%; in the experiment with A549/ATCC NSCLC it was 100%; in the experiment with 786-0 renal, 114%; in the experiment on COLO 205 colon, 116%; with K-562 leukemia, 99%; with MALME-3M melanoma it was 126%. Besides, the growth in the experiment with MDA-MB-231 breast is 108%; in the experiment with RXF 393 renal, 122%; in the experiment with SF-295 CNS it was 117%; with SF-539 CNS it was 96.6%; in the experiment on UACC-257 melanoma it was 103%.

Consider `O=[N+]([O-])c1ccc2[nH]cc(-c3c4ccsc4cc4[nH]c5ccc([N+](=O)[O-])cc5c34)c2c1`, for which the growth was 7.93% (active) in the experiment on NCI-H23 lung; -9.9% (active) in the experiment on NCI-H226 lung; 20.4% in the experiment on NCI-H322M lung; 10.8% with HOP-62 NSCLC; 4.39% (active) in the experiment with NCI-H460 lung; 26.8% with HOP-92 NSCLC. For the same compound, the growth in the experiment with NCI-H522 lung was -22.9% (active); in the experiment on A549/ATCC NSCLC it was 5.78% (active); with 786-0 renal, -44% (active); in the experiment on COLO 205 colon, -50.3% (active); in the experiment on DU-145 prostate, -14.3% (active); in the experiment with MALME-3M melanoma, 30.1%. The growth in the experiment on MDA-MB-231 breast was -5.82% (active); in the experiment with RXF 393 renal it was -42.2% (active); in the experiment on SF-268 CNS it was 19.3%; in the experiment with SF-295 CNS, -4.03% (active); in the experiment on SF-539 CNS, -44.9% (active); in the experiment with UACC-257 melanoma it was 41.8%.

`C[C@@H]1CC[C@@H]2[C@@H]1[C@H](OC(=O)/C=C/c1ccccc1)[C@]1(CCCOCCOCCOCCOC(=O)CCCC[C@@H]3SC[C@@H]4NC(=O)N[C@@H]43)C[C@@H](OC(=O)CO)[C@@]2(C)O1`: the growth in the experiment with NCI-H23 lung is 102%; in the experiment on NCI-H226 lung, 105%; in the experiment on NCI-H322M lung, 92.6%; in the experiment on HOP-62 NSCLC, 99.3%; in the experiment on NCI-H460 lung, 106%; in the experiment with HOP-92 NSCLC, 108%. Moreover, the growth in the experiment with NCI-H522 lung was 85%; in the experiment with A549/ATCC NSCLC, 97.7%; with 786-0 renal it was 97.6%; in the experiment with COLO 205 colon it was 112%; in the experiment on DU-145 prostate, 103%; in the experiment on MALME-3M melanoma, 99.6%. Further, the growth was 106% with MDA-MB-231 breast; 108% with RXF 393 renal; 102% in the experiment on SF-268 CNS; 107% in the experiment on SF-295 CNS; 103% in the experiment with SF-539 CNS; 109% in the experiment on UACC-257 melanoma.
